± gives the standard deviation of the averaged measurements. Over roughly 25,000 sequences, “ln(normalized median fluorescence intensity)” has its median near 8.6; the highest 2% begin near 10. What follows is part of a selection rich in the highest values, with near analogues and random picks from the rest.

The test system of this experiment is PfAP2-EXP AP2 domain (GST-tagged). As to the kind of experiment: gcPBM binding intensity (ln(normalized median fluorescence intensity)); higher = stronger DNA binding. In short, it runs like this:
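An Agilent 4 × 180k array of primer-extended double-stranded 36-bp intergenic genomic probes, with negative controls, was incubated for 1 h with GST-tagged P. falciparum DNA-binding domains expressed in E. coli. Alexa488 anti-GST antibody detected bound protein, scanned at 488 nm. Binding intensity is the highest Masliner-normalised natural-log median intensity across replicate spots of either probe orientation.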
In the case of “AACCAAATTTCACCATGTACATATTGATAAATATAT [XGTACX_site1374]”, the “gcPBM binding intensity (ln)” value was 8.7 ± 0.34.

As for “ATAATCATAAAATAAACACACATATATAAATATATT [CACACA_site276]”, the “gcPBM binding intensity (ln)” value came out at 8.27 ± 0.47. As for “AATACCCAAGGACACACACACACATATATATATATA [CACACA_site8345]”, the “gcPBM binding intensity (ln)” value was found to be 10.2 ± 0.26. As for “ATATACACATTAATAACACACAATATGATAACAAAT [CACACA_site7670]”, the “gcPBM binding intensity (ln)” value was 8.79 ± 0.33.

Regarding “TAAATAAATATATATACACACATATATATATATATA [CACACA_site598]”, the “gcPBM binding intensity (ln)” value was found to be 10.1 ± 0.36. The figure for “AATAAAAAAAAAATAAATTTAATAATAATAATAAAA [CACACA_negctrl_site569]” is 8.23 ± 0.33.

In the case of “ACCGGTGGAACGTTTTGTACATATATAATAATATAT [XGTACX_site2143]”, the “gcPBM binding intensity (ln)” value is 8.62 ± 0.5. The same measure for “ATATAAAAAGTGTATCGTACATTTACTTATTTTATA [XGTACX_site6249]”: 8.46 ± 0.3; for “GAATAAAAAATATATGTGCACATATAAACTTAAAAT [GTGCAC_site9554]”: 8.9 ± 0.3; for “TATATTTATAGACACACACACAAAAAAAAAAAAAAA [CACACA_site6818]”: 8.37 ± 0.31. In the case of “CAACGATACAAAAAAGGTACACATATATATATATAT [XGTACX_site8688]”, the “gcPBM binding intensity (ln)” value was found to be 10.2 ± 0.47.

Turning to “TATAATTATATTTGGAGTACAAATTTTTTTTTTTTT [XGTACX_site7494]”, the “gcPBM binding intensity (ln)” value was 8.3 ± 0.32.

With “TATATTATATTTTTATGTACATATATGTTTTTTTTT [XGTACX_site8239]”, the “gcPBM binding intensity (ln)” value was 8.52 ± 0.092. The same measure for “TTTATATATATAAATATGTAGATAACAATATTCTGA [TGCATGCA_negctrl_site554]”: 8.16 ± 0.44. For the sequence “TTAAAAGAAAATAGGTGTACACATAATATATACATA [XGTACX_site7697]”, the “gcPBM binding intensity (ln)” value worked out at 8.92 ± 0.057. Turning to “TAAAAAATAAGATATACACACATATATTTATTTATA [CACACA_site7158]”, the “gcPBM binding intensity (ln)” value is 8.09 ± 0.52. For “AGAAATAAGAAATATACACACATATATATATATATA [CACACA_site2808]”, the “gcPBM binding intensity (ln)” value stood at 10.2 ± 0.18. “CACCCACACCAACACACACACATATATAATATATAT [CACACA_site595]”: the “gcPBM binding intensity (ln)” value amounted to 8.81 ± 0.39.

With “TGAAGAATATTTTTCACACATATATATATATATATA [CACACA_site6080]”, the “gcPBM binding intensity (ln)” value came out at 10.2 ± 0.38.

“TAAAAAATAAAATACACACACATATATATATATATA [CACACA_site1323]”: the “gcPBM binding intensity (ln)” value is 10.2 ± 0.64. The figure for “TAATTAAAATCATATACACACCCATATATATATATA [CACACA_site8524]” is 10 ± 0.25; for “ATAAGTAATATAATATGTACATATATATATATATAT [XGTACX_site3818]” it is 10.2 ± 0.37. The same measure for “CATAAAATTGTGAAGTGTACATATTTTTAAATATAA [XGTACX_site8986]”: 8.63 ± 0.28; for “ATTGAAAATTGTTGCACACATAATAATTAAATATAT [CACACA_site1857]”: 8.37 ± 0.23. On to “TGGTATATAAAACACACACACATATGTATTTATATA [CACACA_site4665]”, for which the “gcPBM binding intensity (ln)” value was 8.54 ± 0.38. The same measure for “ATATATATATATATATGTACATATTTTATAACTGTA [XGTACX_site5395]”: 10.2 ± 0.33; for “AAAAAAAAAAAAAAAAGTACATATATTATATATATA [XGTACX_site2983]”: 8.9 ± 0.099; for “GAAGGAATATACAATTGTACTTGGCAAAAAAAAAAA [XGTACX_site1884]”: 8.74 ± 0.67. The figure for “AAAAATACCTTATATATACACACTATGTTTTTCTTT [CACACA_site1192]” is 8.71 ± 0.28; for “AATATAATATAATGCACACATAAAACAAAAAAAAAA [CACACA_site3012]” it is 8.82 ± 0.47; for “TTTTTTTTTTCTCCTGCATGCAGCATTTATATATTA [TGCATGCA_site390]” it is 10.3 ± 0.13. On to “AGCTCTCAAAATTATTCACACGTGTCCTGTTATATA [CACACA_site5415]”, for which the “gcPBM binding intensity (ln)” value stood at 9.26 ± 0.47. The figure for “TTTTAATAATATGGATGTACATAAAAATAAATAAAT [XGTACX_site7937]” is 9.04 ± 0.38.

As to “TTTTTATATGTTAAGTGTACGTTTACATTTTATACT [XGTACX_site3485]”, the “gcPBM binding intensity (ln)” value was determined as 8.63 ± 0.36. The same measure for “TTTGGGATAAAACAAAGTACTAACAAAATATATAAT [XGTACX_site8240]”: 8.85 ± 0.47; for “AATGGATGGTCCAAATGTACATATATATATATATAT [XGTACX_site4800]”: 10.1 ± 0.41; for “GGAATATTAAAAAAATGTACAAAAAATAATATCCAT [XGTACX_site2596]”: 8.97 ± 0.36. The figure for “AATATTTATTTTATATGTACATAATTTATTTTTAAT [XGTACX_site776]” is 8.63 ± 0.32. For “TTTTAAACAGGACACACACACATATATATATATATA [CACACA_site4664]”, the “gcPBM binding intensity (ln)” value came out at 10.1 ± 0.42.

As for “TACATAAACTTTATAACACACACTTATATATATATA [CACACA_site1106]”, the “gcPBM binding intensity (ln)” value worked out at 9.86 ± 0.18. With “TATATATATATATATACACACATATATATAAATATA [CACACA_site2035]”, the “gcPBM binding intensity (ln)” value worked out at 10.2 ± 0.26. The same measure for “AATATAAAAAGGCACACACACAAAAAAAAAAAAAAA [CACACA_site896]”: 8.26 ± 0.49. The figure for “TCTTGTCTACCTTGTATTTAATATTTACATATATAA [TGCATGCA_negctrl_site320]” is 8.95 ± 0.4; for “TAAAAATTACTATATGAACACACATGATTAGATATA [CACACA_site9012]” it is 8.43 ± 0.49.
